Laboratory results: the supplement of paper PMC11732987, “Enantioselective OTUD7B fragment discovery through chemoproteomics screening and high-throughput optimisation” (Communications Chemistry, 2025)

Legend:
Assay in all cases: log2 ratio of Biotin-Ahx-Ub-VS probe labelling (fragment/DMSO); higher = less target engagement (more negative = stronger competition), active = hit call of the paper (q ≤ 0.05, log2 ratio ≤ -1)
Details in all cases: compound concentration: 200 uM; treatment time: 3 h
[1] = molecular target: USP34 (UniProt Q70CQ2)
Sequence of USP34 (Q70CQ2 whole entry, the tested form may be a part): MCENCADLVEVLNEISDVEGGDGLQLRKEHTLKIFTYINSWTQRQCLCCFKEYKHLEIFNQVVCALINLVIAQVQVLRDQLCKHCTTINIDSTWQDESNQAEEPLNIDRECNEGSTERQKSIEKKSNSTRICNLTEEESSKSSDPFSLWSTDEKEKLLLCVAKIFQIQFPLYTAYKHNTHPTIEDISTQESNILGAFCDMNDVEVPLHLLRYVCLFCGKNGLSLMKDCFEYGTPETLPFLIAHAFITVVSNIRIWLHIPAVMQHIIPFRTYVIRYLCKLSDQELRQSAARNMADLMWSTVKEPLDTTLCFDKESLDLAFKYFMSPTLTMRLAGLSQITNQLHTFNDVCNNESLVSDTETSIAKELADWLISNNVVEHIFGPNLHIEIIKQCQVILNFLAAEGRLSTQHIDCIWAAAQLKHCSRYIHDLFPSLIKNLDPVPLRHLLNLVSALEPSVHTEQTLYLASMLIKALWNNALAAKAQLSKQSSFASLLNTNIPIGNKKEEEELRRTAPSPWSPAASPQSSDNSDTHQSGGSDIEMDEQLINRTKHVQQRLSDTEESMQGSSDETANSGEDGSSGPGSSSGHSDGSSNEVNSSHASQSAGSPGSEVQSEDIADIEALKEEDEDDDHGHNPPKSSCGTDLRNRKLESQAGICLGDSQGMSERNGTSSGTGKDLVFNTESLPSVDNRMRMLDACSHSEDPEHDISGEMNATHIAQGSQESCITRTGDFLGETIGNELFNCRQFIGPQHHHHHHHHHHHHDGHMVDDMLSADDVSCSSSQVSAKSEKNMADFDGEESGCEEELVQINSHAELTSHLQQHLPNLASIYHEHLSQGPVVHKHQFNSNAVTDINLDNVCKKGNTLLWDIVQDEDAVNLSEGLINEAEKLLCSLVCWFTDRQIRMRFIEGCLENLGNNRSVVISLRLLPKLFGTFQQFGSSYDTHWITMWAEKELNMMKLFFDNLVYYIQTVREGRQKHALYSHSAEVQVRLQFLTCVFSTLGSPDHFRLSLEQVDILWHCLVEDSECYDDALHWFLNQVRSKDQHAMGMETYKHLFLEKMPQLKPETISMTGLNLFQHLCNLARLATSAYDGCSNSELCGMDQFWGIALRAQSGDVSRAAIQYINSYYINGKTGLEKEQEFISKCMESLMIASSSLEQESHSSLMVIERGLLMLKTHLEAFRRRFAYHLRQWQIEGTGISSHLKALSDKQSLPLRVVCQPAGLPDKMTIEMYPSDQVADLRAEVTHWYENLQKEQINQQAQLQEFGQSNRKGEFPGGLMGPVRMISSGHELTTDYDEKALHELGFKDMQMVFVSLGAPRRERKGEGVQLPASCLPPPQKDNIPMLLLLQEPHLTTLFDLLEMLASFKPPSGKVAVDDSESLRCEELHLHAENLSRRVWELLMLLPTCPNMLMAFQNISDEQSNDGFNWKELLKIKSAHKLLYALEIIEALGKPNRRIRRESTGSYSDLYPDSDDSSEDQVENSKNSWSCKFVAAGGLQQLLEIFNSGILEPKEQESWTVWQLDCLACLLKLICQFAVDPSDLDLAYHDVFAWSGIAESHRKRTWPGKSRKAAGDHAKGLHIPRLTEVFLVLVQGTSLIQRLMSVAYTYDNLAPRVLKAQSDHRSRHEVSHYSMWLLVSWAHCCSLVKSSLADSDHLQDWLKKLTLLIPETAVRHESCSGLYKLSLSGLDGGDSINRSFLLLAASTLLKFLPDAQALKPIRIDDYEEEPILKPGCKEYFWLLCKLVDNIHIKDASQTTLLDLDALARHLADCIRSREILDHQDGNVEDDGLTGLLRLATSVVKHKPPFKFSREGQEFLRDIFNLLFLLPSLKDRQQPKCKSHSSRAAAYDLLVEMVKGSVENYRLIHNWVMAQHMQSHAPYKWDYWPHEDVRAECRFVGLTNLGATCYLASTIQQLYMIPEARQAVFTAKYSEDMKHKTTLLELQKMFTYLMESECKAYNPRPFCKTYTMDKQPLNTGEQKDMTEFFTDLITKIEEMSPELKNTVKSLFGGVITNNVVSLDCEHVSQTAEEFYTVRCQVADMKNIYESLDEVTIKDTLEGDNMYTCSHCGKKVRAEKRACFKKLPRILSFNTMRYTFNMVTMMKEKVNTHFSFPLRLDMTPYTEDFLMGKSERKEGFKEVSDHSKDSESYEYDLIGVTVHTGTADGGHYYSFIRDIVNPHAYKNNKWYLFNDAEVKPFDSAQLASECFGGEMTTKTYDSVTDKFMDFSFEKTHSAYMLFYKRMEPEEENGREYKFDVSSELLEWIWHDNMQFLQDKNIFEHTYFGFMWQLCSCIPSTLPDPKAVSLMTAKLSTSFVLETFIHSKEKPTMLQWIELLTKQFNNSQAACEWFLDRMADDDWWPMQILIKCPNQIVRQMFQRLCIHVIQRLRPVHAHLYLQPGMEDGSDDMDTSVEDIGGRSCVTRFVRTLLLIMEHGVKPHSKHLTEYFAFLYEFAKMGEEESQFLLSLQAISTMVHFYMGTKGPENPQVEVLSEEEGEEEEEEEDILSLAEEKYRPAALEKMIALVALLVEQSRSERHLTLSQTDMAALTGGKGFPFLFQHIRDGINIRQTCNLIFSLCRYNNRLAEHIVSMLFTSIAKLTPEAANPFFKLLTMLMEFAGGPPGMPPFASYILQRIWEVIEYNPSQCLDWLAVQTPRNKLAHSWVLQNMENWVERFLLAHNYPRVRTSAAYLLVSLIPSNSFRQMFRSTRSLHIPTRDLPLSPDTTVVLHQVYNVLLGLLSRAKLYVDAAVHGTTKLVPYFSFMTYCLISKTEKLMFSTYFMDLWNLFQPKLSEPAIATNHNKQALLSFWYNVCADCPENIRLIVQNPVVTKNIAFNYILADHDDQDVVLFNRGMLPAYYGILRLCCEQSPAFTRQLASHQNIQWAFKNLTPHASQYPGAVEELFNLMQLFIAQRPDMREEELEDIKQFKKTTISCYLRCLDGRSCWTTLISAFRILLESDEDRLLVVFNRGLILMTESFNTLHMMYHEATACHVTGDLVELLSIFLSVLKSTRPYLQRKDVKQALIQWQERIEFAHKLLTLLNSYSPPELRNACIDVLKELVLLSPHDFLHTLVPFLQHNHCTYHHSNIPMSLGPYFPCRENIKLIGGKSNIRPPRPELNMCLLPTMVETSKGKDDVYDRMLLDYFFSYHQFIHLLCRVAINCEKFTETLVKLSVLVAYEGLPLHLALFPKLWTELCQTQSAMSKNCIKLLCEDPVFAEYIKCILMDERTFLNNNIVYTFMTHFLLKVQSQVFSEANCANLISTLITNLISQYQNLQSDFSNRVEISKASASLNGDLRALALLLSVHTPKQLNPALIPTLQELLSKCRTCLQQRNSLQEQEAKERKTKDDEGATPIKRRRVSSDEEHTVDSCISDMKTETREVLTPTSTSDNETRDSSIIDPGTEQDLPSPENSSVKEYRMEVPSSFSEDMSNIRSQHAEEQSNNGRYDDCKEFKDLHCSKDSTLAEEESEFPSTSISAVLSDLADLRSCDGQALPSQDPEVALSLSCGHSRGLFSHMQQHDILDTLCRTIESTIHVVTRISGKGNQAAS
How it was run: (§1)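 Each value is an average log2 ratio of fragment to vehicle, tested by unpaired t-test. The underlying Spectronaut label-free quantities were global-median-normalised, and only proteins with ≥2 unique peptides were included. Triplicate HEK293T lysate samples (495 µg) were exposed to fragment at 200 µM or vehicle for 3 h, then to Biotin-Ahx-Ub-VS at 0.5 µM final for 1 h, before NeutrAvidin enrichment of labelled DUBs, LysC and trypsin digestion, and diaPASEF LC-MS/MS.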

[2] = molecular target: T1, USP36 (UniProt Q9P275)
T1 sequence (whole entry): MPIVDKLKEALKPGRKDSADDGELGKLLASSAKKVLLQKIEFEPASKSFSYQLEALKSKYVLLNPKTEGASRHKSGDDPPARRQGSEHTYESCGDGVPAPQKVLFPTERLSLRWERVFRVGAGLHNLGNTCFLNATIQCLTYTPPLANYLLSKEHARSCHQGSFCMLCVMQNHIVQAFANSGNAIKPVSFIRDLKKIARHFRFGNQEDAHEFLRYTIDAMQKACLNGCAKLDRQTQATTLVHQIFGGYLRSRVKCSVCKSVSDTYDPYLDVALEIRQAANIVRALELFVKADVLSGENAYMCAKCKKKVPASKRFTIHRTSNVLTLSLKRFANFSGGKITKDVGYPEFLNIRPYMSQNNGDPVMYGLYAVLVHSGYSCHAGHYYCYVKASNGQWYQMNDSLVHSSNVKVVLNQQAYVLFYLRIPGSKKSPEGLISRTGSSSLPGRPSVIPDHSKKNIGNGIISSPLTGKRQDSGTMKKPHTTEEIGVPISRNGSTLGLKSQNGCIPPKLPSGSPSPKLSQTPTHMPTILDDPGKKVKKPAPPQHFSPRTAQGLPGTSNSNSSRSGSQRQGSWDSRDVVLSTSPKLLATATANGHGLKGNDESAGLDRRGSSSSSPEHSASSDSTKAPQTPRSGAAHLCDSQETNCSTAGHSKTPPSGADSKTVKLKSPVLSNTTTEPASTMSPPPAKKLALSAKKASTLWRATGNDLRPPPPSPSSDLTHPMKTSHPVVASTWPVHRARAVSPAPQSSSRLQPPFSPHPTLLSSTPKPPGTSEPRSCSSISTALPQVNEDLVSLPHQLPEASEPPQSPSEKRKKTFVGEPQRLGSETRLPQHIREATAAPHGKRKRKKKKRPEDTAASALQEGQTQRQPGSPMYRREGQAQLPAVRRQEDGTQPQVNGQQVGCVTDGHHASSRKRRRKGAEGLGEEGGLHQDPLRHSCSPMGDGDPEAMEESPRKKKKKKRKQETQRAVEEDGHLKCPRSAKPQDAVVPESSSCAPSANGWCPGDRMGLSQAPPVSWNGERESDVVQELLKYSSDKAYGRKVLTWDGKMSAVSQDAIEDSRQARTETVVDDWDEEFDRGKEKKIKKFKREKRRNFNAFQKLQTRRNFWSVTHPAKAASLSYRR
How it was run: as §1

[3] = molecular target: T2, USP38 (UniProt Q8NB14)
T2 sequence (whole entry): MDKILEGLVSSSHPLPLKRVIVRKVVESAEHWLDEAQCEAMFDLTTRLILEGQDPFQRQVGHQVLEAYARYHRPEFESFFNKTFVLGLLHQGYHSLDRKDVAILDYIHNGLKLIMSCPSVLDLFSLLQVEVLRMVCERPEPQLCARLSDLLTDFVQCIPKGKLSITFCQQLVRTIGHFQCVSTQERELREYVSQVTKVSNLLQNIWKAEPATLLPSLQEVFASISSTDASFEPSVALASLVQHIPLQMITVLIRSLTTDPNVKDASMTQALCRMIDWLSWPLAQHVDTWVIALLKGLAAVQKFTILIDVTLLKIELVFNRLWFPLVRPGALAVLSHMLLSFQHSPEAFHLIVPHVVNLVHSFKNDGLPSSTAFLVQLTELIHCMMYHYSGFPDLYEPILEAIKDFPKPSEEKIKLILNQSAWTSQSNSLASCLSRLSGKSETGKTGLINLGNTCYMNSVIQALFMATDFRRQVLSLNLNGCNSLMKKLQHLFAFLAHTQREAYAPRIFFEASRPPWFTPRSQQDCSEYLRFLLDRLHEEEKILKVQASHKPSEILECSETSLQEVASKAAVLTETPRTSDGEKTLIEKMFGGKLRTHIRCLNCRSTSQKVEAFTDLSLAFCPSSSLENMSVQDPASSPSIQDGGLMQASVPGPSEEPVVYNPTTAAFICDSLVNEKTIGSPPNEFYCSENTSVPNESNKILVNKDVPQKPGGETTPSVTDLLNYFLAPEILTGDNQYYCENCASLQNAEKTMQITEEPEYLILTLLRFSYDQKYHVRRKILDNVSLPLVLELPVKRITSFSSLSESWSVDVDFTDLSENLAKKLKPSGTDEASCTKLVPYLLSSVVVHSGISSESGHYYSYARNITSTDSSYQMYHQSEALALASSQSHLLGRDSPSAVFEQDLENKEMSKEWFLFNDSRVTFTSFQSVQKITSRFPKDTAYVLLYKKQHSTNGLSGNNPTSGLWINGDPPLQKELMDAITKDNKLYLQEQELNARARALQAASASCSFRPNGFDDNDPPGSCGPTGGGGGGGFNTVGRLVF
How it was run: as §1

[4] = molecular target: T3, USP39 (UniProt Q53GS9)
T3 sequence (whole entry): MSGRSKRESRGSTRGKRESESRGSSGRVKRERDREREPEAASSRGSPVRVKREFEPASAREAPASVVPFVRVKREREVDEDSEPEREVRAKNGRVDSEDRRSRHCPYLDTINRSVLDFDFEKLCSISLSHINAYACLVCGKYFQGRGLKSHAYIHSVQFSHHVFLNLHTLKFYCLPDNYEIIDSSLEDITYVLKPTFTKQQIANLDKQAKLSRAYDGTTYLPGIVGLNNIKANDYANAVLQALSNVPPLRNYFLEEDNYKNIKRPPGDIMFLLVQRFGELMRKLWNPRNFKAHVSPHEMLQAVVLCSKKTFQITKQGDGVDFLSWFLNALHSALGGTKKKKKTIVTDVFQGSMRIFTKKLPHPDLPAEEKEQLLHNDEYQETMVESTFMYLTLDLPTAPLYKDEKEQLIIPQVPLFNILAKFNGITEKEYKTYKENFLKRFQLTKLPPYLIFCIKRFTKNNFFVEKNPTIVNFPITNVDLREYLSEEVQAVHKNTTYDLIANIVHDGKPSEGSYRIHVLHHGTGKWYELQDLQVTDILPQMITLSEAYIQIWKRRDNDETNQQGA
How it was run: as §1

[5] = molecular target: T4, USP4 (UniProt Q13107)
T4 sequence (whole entry): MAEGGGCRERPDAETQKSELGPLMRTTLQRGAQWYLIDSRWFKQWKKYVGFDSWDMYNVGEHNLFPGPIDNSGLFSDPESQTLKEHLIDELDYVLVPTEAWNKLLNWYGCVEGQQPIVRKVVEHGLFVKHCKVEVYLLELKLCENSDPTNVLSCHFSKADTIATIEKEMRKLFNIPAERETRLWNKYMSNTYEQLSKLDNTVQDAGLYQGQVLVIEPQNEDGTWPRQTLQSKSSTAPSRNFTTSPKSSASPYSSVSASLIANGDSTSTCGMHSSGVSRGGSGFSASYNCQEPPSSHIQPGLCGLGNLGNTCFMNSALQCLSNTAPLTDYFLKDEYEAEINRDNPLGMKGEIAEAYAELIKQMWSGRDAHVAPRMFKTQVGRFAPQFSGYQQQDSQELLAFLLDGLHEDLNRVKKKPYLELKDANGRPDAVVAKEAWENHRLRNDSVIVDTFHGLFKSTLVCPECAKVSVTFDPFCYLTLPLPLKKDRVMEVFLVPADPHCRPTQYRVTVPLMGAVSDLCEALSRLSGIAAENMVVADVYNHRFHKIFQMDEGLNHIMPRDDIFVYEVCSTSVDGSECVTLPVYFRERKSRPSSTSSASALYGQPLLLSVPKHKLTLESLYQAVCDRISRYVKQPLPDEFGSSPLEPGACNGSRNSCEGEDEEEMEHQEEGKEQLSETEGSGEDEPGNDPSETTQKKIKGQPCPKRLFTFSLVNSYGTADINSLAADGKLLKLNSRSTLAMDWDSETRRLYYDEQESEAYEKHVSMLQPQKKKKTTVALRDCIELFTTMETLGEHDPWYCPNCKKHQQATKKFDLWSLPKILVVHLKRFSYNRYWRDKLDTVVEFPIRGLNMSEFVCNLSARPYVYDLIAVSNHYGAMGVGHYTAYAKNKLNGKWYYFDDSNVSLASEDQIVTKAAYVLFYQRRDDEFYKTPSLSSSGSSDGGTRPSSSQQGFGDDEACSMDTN
How it was run: as §1

Measured: log2 ratio of Biotin-Ahx-Ub-VS probe labelling

Cl.O=C(CCl)N1CCn2ncc(O)c2C1
inactive: [1] -0.237 | [2] -0.037 | [3] -0.188 | [4] 0.194 | [5] -0.298
